Each structure is given as a SMILES string. “And” between values parts separate entries of the source, which are not always exact repeats. Identical values can stand only once.

The term inhibition denotes the relative decrease from the control value, in per cent.

Assay [1] addresses Fibroblast growth factor receptor 4 (Homo sapiens) (UniProt P22455). To be noted: at 1 µM.
Assay [2] concerns the target Tyrosine-protein kinase Fgr (Homo sapiens) (UniProt P09769). The conditions noted are these: at 0.1 µM.
For assay [3] the target is unchanged. To be noted: at 1 µM.
The target in assay [4] is Vascular endothelial growth factor receptor 1 (Homo sapiens) (UniProt P17948). To be noted: at 0.1 µM.
Assay [5] shares this target. The conditions noted are these: at 1 µM.
Assay [6] addresses Receptor-type tyrosine-protein kinase FLT3 (Homo sapiens) (UniProt P36888). To be noted: at 0.1 µM.
Assay [7] shares this target. The conditions noted are these: at 1 µM.
The test system of assay [8] is T1, Receptor-type tyrosine-protein kinase FLT3 (Homo sapiens), P36888 [D835Y].
T1 sequence (whole entry): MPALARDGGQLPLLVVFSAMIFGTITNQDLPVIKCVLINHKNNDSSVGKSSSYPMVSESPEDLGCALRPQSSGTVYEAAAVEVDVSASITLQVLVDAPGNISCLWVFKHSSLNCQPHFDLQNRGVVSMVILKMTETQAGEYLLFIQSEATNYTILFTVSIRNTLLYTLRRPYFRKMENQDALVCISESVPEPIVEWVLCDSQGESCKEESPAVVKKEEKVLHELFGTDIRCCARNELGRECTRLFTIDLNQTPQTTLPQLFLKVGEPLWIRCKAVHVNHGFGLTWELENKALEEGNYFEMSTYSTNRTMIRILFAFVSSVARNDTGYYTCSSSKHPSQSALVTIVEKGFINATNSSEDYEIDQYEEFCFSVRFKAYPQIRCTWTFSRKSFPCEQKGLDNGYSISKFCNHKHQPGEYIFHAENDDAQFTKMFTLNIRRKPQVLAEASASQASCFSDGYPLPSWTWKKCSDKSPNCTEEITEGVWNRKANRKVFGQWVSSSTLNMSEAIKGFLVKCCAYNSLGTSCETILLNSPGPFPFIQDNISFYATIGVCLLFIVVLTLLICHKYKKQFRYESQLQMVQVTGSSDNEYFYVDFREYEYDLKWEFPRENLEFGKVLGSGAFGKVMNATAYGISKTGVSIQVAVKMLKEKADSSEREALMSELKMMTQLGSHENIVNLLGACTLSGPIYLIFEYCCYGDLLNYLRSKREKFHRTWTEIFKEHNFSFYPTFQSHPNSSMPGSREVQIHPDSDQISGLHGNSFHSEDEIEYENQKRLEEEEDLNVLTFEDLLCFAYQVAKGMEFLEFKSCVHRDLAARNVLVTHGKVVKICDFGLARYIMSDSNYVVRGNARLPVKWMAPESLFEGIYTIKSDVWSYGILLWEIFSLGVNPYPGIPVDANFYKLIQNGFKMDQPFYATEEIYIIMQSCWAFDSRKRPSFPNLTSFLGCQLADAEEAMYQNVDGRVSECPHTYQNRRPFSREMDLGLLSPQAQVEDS
The conditions noted are these: at 0.1 µM.

For assay [9], the target named is Non-receptor tyrosine-protein kinase TYK2 (Homo sapiens) (UniProt P29597). The conditions noted are these: at 1 µM.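 Also: values are mean percent inhibition of TYK2 kinase.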
The target of assay [10] is T2, Tyrosine-protein kinase receptor TYRO3 (Homo sapiens) (UniProt Q06418).
T2 sequence (whole entry): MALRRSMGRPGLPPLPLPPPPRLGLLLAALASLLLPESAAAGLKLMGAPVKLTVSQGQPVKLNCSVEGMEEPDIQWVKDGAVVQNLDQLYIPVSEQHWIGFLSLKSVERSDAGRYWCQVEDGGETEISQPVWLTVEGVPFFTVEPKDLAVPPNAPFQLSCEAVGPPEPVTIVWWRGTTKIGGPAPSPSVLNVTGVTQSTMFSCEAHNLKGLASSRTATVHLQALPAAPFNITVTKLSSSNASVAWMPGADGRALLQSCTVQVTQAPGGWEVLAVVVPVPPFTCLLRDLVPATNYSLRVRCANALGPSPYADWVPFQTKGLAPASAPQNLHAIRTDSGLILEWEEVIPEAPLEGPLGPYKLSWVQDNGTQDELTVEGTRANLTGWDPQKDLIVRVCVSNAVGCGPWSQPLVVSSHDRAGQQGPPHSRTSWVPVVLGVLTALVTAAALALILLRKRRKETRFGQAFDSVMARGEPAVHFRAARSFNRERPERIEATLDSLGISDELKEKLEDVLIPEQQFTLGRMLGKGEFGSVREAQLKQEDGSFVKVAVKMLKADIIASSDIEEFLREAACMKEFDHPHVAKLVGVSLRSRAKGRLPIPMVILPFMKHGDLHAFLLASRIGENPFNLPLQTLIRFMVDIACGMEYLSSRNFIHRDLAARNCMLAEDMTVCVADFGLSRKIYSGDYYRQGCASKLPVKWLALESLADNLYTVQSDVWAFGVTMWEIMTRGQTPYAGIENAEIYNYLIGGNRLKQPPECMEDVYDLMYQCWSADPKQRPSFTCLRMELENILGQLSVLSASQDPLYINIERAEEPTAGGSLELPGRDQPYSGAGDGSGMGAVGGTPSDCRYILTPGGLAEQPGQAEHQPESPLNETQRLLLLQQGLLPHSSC
The conditions noted are these: at 0.1 µM.

Assay [11] has as its target T2, Tyrosine-protein kinase receptor TYRO3 (Homo sapiens). The conditions noted are these: at 1 µM.
Assay [12] concerns the target Tyrosine-protein kinase Yes (Homo sapiens) (UniProt P07947). To be noted: at 0.1 µM.
For assay [13] the target is unchanged. To be noted: at 1 µM.
For assay [14], the target named is T3, Tyrosine-protein kinase ZAP-70 (Homo sapiens) (UniProt P43403).
T3 sequence (whole entry): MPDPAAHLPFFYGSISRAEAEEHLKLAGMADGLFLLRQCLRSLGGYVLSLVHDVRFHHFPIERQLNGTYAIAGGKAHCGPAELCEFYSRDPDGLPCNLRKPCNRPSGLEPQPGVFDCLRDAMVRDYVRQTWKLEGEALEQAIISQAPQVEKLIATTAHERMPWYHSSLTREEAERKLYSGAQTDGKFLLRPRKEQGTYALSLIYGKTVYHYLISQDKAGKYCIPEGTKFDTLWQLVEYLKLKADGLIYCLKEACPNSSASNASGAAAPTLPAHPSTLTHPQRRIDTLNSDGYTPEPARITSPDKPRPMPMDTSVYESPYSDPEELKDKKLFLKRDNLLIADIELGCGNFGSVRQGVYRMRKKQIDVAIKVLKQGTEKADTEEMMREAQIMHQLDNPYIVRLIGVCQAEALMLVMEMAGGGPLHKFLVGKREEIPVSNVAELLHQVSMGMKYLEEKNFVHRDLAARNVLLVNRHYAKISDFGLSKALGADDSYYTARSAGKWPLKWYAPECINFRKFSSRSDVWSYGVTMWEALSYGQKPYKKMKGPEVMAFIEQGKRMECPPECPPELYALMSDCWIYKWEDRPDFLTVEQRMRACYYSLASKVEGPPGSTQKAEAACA
To be noted: at 0.1 µM.

The target in assay [15] is T3, Tyrosine-protein kinase ZAP-70 (Homo sapiens). The conditions noted are these: at 1 µM.
Assay [16] has as its target Serine/threonine-protein kinase B-raf (Homo sapiens) (UniProt P15056). The conditions noted are these: at 0.1 µM.
Assay [17] shares this target. The conditions noted are these: at 1 µM.
For assay [18], the system named is Serine/threonine-protein kinase B-raf (Homo sapiens), P15056 [V600E]. To be noted: at 0.1 µM.
For assay [19] the test system is unchanged. To be noted: at 1 µM.
Assay [20] addresses RAF proto-oncogene serine/threonine-protein kinase (Homo sapiens) (UniProt P04049). The conditions noted are these: at 0.1 µM.

Chain of Non-receptor tyrosine-protein kinase TYK2 (Homo sapiens) (P29597 whole entry): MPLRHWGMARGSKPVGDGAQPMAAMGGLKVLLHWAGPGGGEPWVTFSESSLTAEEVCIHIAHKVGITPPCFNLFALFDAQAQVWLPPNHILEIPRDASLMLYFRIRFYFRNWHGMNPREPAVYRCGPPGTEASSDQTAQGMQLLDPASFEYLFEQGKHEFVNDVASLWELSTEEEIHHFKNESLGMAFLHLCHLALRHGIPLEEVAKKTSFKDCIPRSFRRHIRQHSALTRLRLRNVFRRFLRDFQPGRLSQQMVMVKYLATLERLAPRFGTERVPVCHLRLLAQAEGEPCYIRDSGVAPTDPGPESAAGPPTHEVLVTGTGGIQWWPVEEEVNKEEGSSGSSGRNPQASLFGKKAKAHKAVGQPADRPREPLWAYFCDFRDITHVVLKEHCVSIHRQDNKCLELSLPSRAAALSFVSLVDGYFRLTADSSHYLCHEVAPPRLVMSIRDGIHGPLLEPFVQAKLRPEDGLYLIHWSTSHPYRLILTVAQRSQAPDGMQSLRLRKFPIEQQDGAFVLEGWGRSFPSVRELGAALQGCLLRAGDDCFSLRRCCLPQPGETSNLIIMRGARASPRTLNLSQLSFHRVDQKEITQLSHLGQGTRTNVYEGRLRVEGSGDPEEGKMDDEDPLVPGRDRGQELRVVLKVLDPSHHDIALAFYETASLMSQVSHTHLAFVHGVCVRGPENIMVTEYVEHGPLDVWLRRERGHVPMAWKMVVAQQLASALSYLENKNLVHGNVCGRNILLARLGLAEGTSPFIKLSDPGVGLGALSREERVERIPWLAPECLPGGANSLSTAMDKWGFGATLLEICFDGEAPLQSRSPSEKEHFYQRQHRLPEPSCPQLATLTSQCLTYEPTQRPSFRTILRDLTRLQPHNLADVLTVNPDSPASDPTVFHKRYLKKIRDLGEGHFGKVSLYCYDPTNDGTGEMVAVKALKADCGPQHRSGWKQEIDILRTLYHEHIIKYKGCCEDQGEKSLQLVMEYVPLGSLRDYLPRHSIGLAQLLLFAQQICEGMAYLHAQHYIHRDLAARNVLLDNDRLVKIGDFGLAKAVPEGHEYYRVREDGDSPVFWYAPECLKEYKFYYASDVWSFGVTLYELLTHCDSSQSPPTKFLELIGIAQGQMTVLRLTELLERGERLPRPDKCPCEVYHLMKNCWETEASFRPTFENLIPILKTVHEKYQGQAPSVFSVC
Chain of Tyrosine-protein kinase Yes (Homo sapiens) (P07947 2-543 limits assumed): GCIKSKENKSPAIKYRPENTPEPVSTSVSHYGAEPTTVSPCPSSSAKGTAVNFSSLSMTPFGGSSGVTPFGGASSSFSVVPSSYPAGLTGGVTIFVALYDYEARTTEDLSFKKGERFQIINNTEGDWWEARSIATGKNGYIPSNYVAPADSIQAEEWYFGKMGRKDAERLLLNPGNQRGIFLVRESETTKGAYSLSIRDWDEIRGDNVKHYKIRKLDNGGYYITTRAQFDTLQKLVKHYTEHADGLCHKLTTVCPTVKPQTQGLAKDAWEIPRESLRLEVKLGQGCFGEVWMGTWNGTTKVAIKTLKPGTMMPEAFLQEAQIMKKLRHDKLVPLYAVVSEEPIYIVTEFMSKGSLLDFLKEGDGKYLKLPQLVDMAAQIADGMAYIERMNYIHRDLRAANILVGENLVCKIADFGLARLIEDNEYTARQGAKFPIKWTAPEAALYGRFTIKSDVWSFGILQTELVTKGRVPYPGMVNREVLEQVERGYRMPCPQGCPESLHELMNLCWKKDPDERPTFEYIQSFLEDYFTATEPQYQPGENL
Chain of Tyrosine-protein kinase Fgr (Homo sapiens) (P09769 2-529 limits assumed): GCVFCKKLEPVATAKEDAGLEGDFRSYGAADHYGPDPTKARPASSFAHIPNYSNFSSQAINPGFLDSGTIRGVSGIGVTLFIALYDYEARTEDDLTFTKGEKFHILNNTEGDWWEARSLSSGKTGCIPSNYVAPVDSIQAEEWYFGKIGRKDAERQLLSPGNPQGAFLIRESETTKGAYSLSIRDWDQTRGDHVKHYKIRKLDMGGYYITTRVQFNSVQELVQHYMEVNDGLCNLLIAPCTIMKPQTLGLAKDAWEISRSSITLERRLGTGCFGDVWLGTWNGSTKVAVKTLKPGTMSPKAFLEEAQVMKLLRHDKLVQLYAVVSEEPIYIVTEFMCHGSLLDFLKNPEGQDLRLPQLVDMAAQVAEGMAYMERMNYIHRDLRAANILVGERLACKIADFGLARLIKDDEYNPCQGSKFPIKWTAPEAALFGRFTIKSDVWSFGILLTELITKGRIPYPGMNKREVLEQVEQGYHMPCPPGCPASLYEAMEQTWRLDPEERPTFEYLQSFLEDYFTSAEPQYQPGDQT
Chain of RAF proto-oncogene serine/threonine-protein kinase (Homo sapiens) (P04049 whole entry): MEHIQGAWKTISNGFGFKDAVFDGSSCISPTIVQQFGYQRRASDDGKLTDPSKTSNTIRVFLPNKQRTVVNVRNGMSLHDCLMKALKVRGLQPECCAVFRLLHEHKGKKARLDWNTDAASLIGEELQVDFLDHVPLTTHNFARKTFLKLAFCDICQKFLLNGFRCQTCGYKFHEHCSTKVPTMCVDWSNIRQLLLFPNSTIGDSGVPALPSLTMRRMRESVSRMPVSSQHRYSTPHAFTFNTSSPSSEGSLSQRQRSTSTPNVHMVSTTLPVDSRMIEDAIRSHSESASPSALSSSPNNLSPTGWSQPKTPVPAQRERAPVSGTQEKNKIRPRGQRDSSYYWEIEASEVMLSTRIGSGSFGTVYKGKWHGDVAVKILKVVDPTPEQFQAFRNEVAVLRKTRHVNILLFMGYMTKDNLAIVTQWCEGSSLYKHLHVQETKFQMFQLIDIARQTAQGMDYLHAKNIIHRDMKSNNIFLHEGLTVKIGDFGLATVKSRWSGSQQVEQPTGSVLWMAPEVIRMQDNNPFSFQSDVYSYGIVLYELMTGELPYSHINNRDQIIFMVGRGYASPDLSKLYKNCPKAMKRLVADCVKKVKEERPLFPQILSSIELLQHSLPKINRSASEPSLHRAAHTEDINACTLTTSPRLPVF
Chain of Serine/threonine-protein kinase B-raf (Homo sapiens) (P15056 whole entry): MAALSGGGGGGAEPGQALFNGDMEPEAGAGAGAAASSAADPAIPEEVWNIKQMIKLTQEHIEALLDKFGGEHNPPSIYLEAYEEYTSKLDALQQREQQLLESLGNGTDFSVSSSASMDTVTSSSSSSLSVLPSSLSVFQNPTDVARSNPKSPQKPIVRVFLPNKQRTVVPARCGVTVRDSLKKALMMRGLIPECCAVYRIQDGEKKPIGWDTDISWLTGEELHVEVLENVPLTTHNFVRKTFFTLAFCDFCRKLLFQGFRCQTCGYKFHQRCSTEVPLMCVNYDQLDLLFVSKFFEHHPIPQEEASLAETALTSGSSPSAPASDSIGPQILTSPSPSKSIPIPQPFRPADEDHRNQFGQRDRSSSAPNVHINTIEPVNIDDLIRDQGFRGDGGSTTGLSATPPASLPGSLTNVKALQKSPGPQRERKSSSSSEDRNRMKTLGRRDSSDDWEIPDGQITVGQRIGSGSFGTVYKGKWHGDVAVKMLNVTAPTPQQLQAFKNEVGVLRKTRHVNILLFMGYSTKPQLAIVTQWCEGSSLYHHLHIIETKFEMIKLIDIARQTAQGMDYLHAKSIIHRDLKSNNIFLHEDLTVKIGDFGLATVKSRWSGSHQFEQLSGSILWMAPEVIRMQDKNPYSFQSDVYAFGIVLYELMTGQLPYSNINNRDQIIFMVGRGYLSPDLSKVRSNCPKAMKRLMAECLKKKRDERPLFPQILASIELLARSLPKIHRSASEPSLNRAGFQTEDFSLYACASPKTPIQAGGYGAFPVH
Chain of Serine/threonine-protein kinase B-raf (Homo sapiens), P15056 [V600E] (P15056 whole entry V600E): as the sequence (P15056 whole entry) above, with V600E counted along it
Chain of Fibroblast growth factor receptor 4 (Homo sapiens) (P22455 22-802 limits assumed): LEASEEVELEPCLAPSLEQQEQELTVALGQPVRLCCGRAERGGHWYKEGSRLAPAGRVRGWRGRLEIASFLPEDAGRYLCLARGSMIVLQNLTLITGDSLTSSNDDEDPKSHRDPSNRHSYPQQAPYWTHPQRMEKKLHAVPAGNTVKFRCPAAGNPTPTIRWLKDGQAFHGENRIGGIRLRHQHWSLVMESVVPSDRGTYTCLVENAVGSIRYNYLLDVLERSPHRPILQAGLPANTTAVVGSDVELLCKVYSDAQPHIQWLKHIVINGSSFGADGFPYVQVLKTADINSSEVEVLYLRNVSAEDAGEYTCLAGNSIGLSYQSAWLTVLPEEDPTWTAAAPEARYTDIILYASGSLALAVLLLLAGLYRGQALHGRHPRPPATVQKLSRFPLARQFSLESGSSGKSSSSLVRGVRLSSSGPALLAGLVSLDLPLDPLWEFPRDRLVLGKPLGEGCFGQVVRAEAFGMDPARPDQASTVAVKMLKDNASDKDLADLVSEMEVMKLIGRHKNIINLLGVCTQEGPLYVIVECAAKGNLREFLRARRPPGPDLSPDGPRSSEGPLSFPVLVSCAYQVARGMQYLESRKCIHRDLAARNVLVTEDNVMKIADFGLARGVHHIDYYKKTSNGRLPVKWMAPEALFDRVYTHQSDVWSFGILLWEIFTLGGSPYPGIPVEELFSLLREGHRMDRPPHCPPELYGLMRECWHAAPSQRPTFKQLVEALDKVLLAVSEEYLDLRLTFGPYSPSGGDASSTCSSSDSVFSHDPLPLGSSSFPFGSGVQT

Regarding `NS(=O)(=O)c1ccc(N/N=C2\C(=O)Nc3ccc(C(=O)NCc4ccncc4)cc32)cc1`, the inhibition was determined as 2.18% in [1]; 4.24% in assay [2]; 12.5% in assay [3]; 2.5% in [4]; 10.3% in assay [5]; 2.9% in [6]. For the same molecule, the inhibition in assay [7] came to 11.4%; in assay [8], 3.79%; in [9] it was 0.98%; in [10], 2.32%; in [11], 8.28%; in assay [12], 4.07%. In addition, the inhibition in assay [13] was found to be 17.1%; in [14], 2.55%; in assay [15], 3.8%; in assay [16], 14.8%; in [17], 56.7%; in assay [18] it was 15.1%. Besides, the inhibition in assay [19] came to 56.3%; in [20], 0.58%.

In the case of `CCN1CCC(C(=O)Nc2n[nH]c3nnc(-c4cccc(F)c4F)cc23)CC1`, the inhibition was determined as 1.49% in [1]; 1.72% in [2]; 3.35% in [3]; 0.76% in assay [4]; 1.26% in assay [5]; 1.71% in assay [6]. Moreover, the inhibition is 6.05% in assay [7]; -1.16% in assay [8]; -3.82% in assay [9]; -1.35% in assay [10]; 1.67% in [11]; 2.36% in assay [12]. For the same molecule, the inhibition is -0.1% in [13]; -1.24% in [14]; 2.19% in assay [15]; -0.36% in assay [16]; 0.01% in assay [17]; 1.12% in assay [18]. The inhibition in assay [19] was 1.24%; in assay [20], -4.36%.

Turning to `CN1CCN(Cc2ccc(-c3cc4ncnc(Nc5ccc(OCc6cccc(F)c6)c(Cl)c5)c4s3)o2)CC1`, the inhibition in assay [1] was 0.2% and 1%; in assay [2], 5.67% and 10.9%; in assay [3], 30.3% and 30.1%; in [4], 0.35% and 1.57%; in [5], 3.76% and 1.58%; in [6] it was 3.12% and 0.52%. Moreover, the inhibition is 1.99% and 2.76% in assay [7]; -3.92% and 0.13% in assay [8]; -7.87% and -0.75% in [9]; 2.09% and 4.83% in assay [10]; 12.4% and 17.4% in assay [11]; 14% and 15.7% in [12]. In addition, the inhibition in [13] is 58.6% and 60.3%; in assay [14], 1.12% and 6.43%; in assay [15], 7.67% and 11.7%; in assay [16], 4.33% and 8.54%; in assay [17] it was 5.51% and 9.42%; in [18], 3.61% and 9.64%. Further, the inhibition was 4.75% and 9.2% in assay [19]; -0.28% and 16.3% in assay [20].

Take `Nc1nonc1-c1nc2cnccc2n1C1CC1`: the inhibition in [1] is 0.52% and -2.65%; in [2], 1.63% and 3.54%; in [3] it was 4.78% and 2.49%; in [4] it was 2.44% and 2.46%; in assay [5] it was 7.3% and 7.59%; in [6], -0.66% and 0.33%. Moreover, the inhibition was 4.5% and 3.82% in assay [7]; 2.73% and -0.79% in [8]; -1.02% and -1.56% in assay [9]; 1.66% and 1.58% in assay [10]; 4.53% and 2.7% in [11]; -0.59% and 1.1% in assay [12]. For the same molecule, the inhibition in assay [13] was 1.1% and 2.73%; in assay [14], 0.56% and -1.17%; in assay [15], 3.98% and -1.48%; in [16] it was 5.09% and 3.82%; in assay [17], 9.07% and 5.15%; in [18] it was 4.37% and 3.69%. The inhibition is 8.28% and 5.87% in [19]; 6.05% and 2.66% in assay [20].

Take `CCS(=O)(=O)c1ccc(OC)c(Nc2ncc(-c3cccc(F)c3)o2)c1`: the inhibition in assay [1] was found to be 17.6%; in assay [2] it was 40.2%; in assay [3], 76.2%; in [4], 14.2%; in [5], 55.3%; in [6], 23.3%. Besides, the inhibition in [7] is 74.5%; in [8], 17.6%; in assay [9], -2.12%; in [10], 6.63%; in assay [11] it was 26.2%; in assay [12], 75.9%. For the same molecule, the inhibition in assay [13] was found to be 96.3%; in [14], 1.94%; in assay [15] it was 5.25%; in assay [16] it was 7.42%; in assay [17], 10%; in [18], 4.95%. Further, the inhibition in assay [19] came out at 4.95%; in [20], 1.22%.

For `Nc1nccc(-c2c(-c3ccc(F)cc3)ncn2C2CCNCC2)n1`, the inhibition was -0.1% and 1.64% in [1]; -0.15% and 1.9% in [2]; 4.65% and 8.7% in assay [3]; -0.52% and 1.63% in [4]; -0.59% and 2.14% in assay [5]; -1.21% and 1.71% in [6]. The inhibition was -2.93% and 1.86% in [7]; -8.75% and 1.68% in assay [8]; 2.68% and 1.47% in assay [9]; -2.12% and 1.7% in assay [10]; 1.14% and -0.71% in assay [11]; -1.29% and 0.36% in [12]. For the same molecule, the inhibition in [13] was 11.9% and 16.2%; in [14], 1.4% and 0.85%; in assay [15], -2.69% and 1.59%; in assay [16], -2.89% and 1.95%; in assay [17], -0.2% and 7.76%; in assay [18], -4.19% and 1.23%. Also, the inhibition in assay [19] is 0.9% and 7.41%; in [20] it was -3.57% and -1.58%.
